# Laboratory results taken from ChEMBL document CHEMBL1201862, “PubChem BioAssay data set” (2004).
# About 910 (0.23%) of roughly 390,000 compounds were called active. About 5% were inconclusive and are not listed. The calls are words filed in the database; no cut-off is given here. The sample as a whole holds a higher share of actives than the screen did.
# Biological target: T1, Ubiquitin carboxyl-terminal hydrolase 1 (Homo sapiens) (UniProt O94782)
# T1 sequence (whole entry): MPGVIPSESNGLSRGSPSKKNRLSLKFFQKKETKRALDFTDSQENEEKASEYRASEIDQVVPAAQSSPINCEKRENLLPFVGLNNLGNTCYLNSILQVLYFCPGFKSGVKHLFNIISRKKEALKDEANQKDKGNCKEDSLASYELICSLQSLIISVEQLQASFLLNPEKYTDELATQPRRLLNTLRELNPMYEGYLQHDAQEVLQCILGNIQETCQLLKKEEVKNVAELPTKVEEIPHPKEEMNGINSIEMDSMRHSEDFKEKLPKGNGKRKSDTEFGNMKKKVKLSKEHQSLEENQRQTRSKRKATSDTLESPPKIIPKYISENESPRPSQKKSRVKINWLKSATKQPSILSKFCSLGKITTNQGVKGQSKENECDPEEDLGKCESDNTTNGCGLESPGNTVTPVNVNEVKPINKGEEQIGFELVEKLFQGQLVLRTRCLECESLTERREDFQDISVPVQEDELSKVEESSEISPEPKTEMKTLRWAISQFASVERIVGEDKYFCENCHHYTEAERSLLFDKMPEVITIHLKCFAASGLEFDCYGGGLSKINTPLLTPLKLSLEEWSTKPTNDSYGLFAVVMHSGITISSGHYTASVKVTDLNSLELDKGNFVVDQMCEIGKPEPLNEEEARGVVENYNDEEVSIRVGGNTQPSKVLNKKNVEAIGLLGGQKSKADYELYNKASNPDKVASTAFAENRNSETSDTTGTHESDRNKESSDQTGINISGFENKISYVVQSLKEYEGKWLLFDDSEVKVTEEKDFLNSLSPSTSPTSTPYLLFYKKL
# Assay: Inhibitors of USP1/UAF1: Primary Screen.
# Type: functional
row,SMILES,Potency
1,CCn1nc(-c2ccccc2)nc2c(=O)n(C)c(=O)nc1-2,89.1 µM (active)
